Source: PubChem BioAssay

Each compound was assayed against Beta-2 adrenergic receptor (Homo sapiens) (UniProt P07550) (assay: agonist-induced loss of surface beta2AR – cell-based, FAP fluorogen, flow cytometry, validation set, pilot screen (AID 504459;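 note: agonist-driven loss of surface beta2AR via internalization measured by FAP dye flow cytometry; reference of the scale not given here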)). Conditions: Am2.2-beta2AR cells, at 10 µM, active compounds read high;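 active = percent response above 42, roughly 3 SD of non-fluorescent test compounds; inactive = the rest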.
Beta-2 adrenergic receptor (Homo sapiens), sequence (P07550 whole entry, looked up): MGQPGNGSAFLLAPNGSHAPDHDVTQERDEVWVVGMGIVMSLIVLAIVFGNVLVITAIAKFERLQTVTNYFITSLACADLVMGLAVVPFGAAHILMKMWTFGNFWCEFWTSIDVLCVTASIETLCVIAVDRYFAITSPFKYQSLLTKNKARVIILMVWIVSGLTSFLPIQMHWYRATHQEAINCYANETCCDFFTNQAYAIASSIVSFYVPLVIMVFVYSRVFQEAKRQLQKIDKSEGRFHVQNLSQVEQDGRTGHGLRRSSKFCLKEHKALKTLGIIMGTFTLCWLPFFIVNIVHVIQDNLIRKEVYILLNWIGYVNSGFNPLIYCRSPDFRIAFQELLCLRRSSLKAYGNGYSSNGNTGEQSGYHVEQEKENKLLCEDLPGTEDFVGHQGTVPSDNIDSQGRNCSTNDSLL

response, inactive:
C[C@]12CC[C@@H]3c4ccc(OS(=O)(=O)O)cc4CC[C@H]3[C@@H]1CCC2=O 0.04%
O=C1C2C3C=CC(C4CC34)C2C(=O)N1/N=C/c1ccc(-c2ccc([N+](=O)[O-])cc2)o1 (configuration not stated) 25.8%
Cc1oc2ccc(OC(=O)c3cccs3)cc2c1C(=O)OC(C)C -19.3%
COc1ccc(CCN(C)CC(=O)Nc2cc(C)nc3ccccc23)cc1OC 7.03%
C[C@]12C=CC(=O)C=C1CCC1C3CC[C@](O)(C(=O)CO)[C@@]3(C)CC3OC312 (some centres not stated) 2.49%
c1ccc2c(c1)CCCC2C1=NCCN1 (configuration not stated) -24.5%
C=CCc1cc(Cl)ccc1OCCOCCN(C)C 3.31%
COc1cc2c(cc1OC)C(Cc1ccc(O)cc1)N(C)CC2 (configuration not stated) -6.53%
CCOc1ccc(C(=O)Nc2ccc(N3CCN(C(C)=O)CC3)cc2)cc1[N+](=O)[O-] -6.75%
OCCN(CCO)c1ccc2ccccc2c1 -2.38%
COc1ccc(CN(C)CCc2ccccn2)cc1OC 6.81%
CC(=O)OCC1OC(n2ccc(=O)[nH]c2=O)C(O)C1O (configuration not stated) -2%
CC(=O)N1N=C(c2cccs2)CC1c1ccc(C)o1 (configuration not stated) -10.5%
Cc1cc(C)c2c(CCl)cc(=O)oc2c1 -0.73%
NC12CC3CC(CC(C3)C1)C2 -15.1%
CC12CCC(C(=O)N3CCCCC3)([C@H](Br)C1=O)C2(C)C (some centres not stated) -6.79%
CC(NCCC(c1ccccc1)c1ccccc1)c1ccccc1 (configuration not stated) 24.3%
